Assay outcomes from PubChem BioAssay.
p53ts 39C tox: kills p53ts cells at the nonpermissive temperature. Potency, µM (series often up to 46.1 µM), without a hit: at the top dose activity change, negative = cell killing, usual class: cytotoxic. H1299-p53A138V viability at 39C, ATP luminescence, 24 h. hit rate 1.5% among 130,000; note: % is set by controls: 0 for no effect and ±100 for the full control effect; nearly all actives have a fitted effect of over 55% in size
p53ts 32C kill: p53ts cell cytotoxicity, permissive temperature. H1299-p53A138V at 32C, ATP luminescence viability, 24 h. Potency, µM (highest dose often 46.1 µM), for the others: at the highest dose activity change, negative = cytotoxicity, usual class: cytotoxic. hit rate 0.93% among 130,000. AID 924;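 note: 0% = DMSO and -100% = full killing by reference compound; nearly all actives have a fitted effect of over 55% in size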
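Viability by ATPlite luminescence after 24 h compound treatment (up to 46 uM) at the permissive 32C. Cells are H1299 carrying p53 A138V. Scale runs from DMSO basal to 100 uM tamoxifen as full kill; AC50 from Hill fits.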
Imprint erasure: inducers of genomic imprint erasure in mouse ES cells; AID 1948; Potency, µM (series often up to 60.7 µM), for inactives: top-dose activity change, positive = activation, actives largely listed as activators; mouse ES Peg3-LacZ reporter, beta-gal luminescence, 40 h; hit rate 0.02% among 110,000
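Imprint erasure is scored as LacZ activity from the silenced maternal Peg3 allele in feeder-free female ES cells cultured 40 h with LIF. Luminescence is normalized to in-plate negative controls and fitted to the Hill equation.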
IkB sig inh: inhibitors of IkB signaling in ABC-DLBCL cells; ABC-DLBCL IkBa-CBG/CBR dual luciferase ratio, 4 h; response scale: scaled: untreated 0%, proteasome inhibitor 100%; Potency, µM (titrated, usually from 57.1 µM), for the others: at the highest dose IkBa stabilization activation; hit rate 0.04% among 110,000; AID 445; active = well fitted curve in the direction sought with a large enough effect in the signal ratio, not every such curve was filed as active; inconclusive = small, poorly fitted or top-dose-only effect, or a change in a side signal; the % refers to the signal ratio;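 note: the direction sought is a rising ratio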
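Luminescence ratio of IκBα-fused green versus native red beetle luciferase in OCI-Ly3 cells, 4 h post-doxycycline with compound; red signal alone, scaled from basal (0%) to zero light (-100%), flagged nonspecific or cytotoxic effects.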
* hit, by the source's call; ! = not confirmed by another sample; [ ] = another dose, or the depositor's remark. This is a sample that favours compounds with a hit; in the whole collection about 1.8% have one here. Unless noted, calls come from the whole dose curve; as a rule, active = well fitted curve in the direction sought with a large enough effect; inconclusive = small, poorly fitted or top-dose-only effect, or another doubt; inactive = no such curve, though single readings can be large; an effect the other way counts as inactive or inconclusive. Potency is the fitted concentration of half-maximal effect.

`CC(C)(C)NC[C@H](O)c1ccccc1Cl` gave p53ts 39C tox -9%, p53ts 32C kill -6% and IkB sig inh -2%.
Screening Cc1nc2cc(C(F)(F)F)ccc2n1C1CCN(Cc2nnnn2Cc2ccc3c(c2)OCO3)CC1 returned p53ts 39C tox 20µM*, p53ts 32C kill -22%, Imprint erasure -19% and IkB sig inh inconclusive.
`CCCOC(=O)COc1cc(C)cc2oc(=O)c3c(c12)CCC3` gave p53ts 39C tox -2%, p53ts 32C kill 1%, Imprint erasure -11% and IkB sig inh 2%.
O=C(NCCc1ccc(Cl)cc1)c1ccc(Nc2nc3ccccc3n3nnnc23)cc1 was read as p53ts 39C tox 7.9µM*, p53ts 32C kill inconclusive, Imprint erasure -5%[10.9 µM] and IkB sig inh inconclusive.
C[C@@]12CC[C@H]3[C@@H](CC=C4C[C@H](OS(=O)(=O)O)CC[C@]43C)[C@H]1CCC2=O was read as p53ts 39C tox 7%, p53ts 32C kill 17% and IkB sig inh -1%.
Screening CCCOc1ccc(C(=O)Nc2ccc(-c3cc4ccccc4oc3=O)c(C)c2)cc1 returned p53ts 39C tox 6.3µM*, p53ts 32C kill inconclusive, Imprint erasure -20%[10.9 µM] and IkB sig inh inconclusive.
COc1ccc2c(c[n+](C)c3c4cc5c(cc4ccc23)OCO5)c1OC was read as p53ts 39C tox 13µM*, p53ts 32C kill 5µM*, Imprint erasure -32% and IkB sig inh inconclusive.
For C[C@@H](Cc1cccc(C(F)(F)F)c1)NCCCc1ccccc1 the results were p53ts 39C tox 25µM*, p53ts 32C kill -5%, Imprint erasure -23% and IkB sig inh inconclusive.
For [Cd+2].[Cl-].[Cl-] the results were p53ts 39C tox 1.3µM*, Imprint erasure -22% and IkB sig inh 4µM*.
For Cc1nc2cc(C(F)(F)F)ccc2n1C1CCN(Cc2nnnn2Cc2cccs2)CC1 the results were p53ts 39C tox -7%, p53ts 32C kill -3%, Imprint erasure -14% and IkB sig inh 3%.
CCC(C=C[C@@H]1OC(=O)C=C[C@H]1C)=C[C@H](C)CC=CC(C)=C[C@@H](C)C(=O)[C@@H](C)[C@H](O)[C@@H](C)CC(C)=CC(=O)O was read as Imprint erasure 14%[2 µM].
Screening COC(=O)[C@]1(C)CC[C@@]2(C)CC[C@@]3(C)C4=CC=C5C(=CC(=O)C(O)=C5C)[C@@]4(C)CC[C@@]3(C)C2C1 (some centres not stated) returned p53ts 39C tox 13µM*, p53ts 32C kill 10µM* and Imprint erasure -45%.
Screening COc1cc2c(cc1OC)[C@]13CCN4CC5=CCO[C@@H]6CC(=O)N2[C@@H]1[C@H]6[C@@H]5C[C@H]43 returned IkB sig inh -1%[11.4 µM].
Cc1ccc(NC(=O)Nc2ccc3nc(N4CCN(C)CC4)cc(C)c3c2)cc1F was read as p53ts 39C tox inconclusive, p53ts 32C kill 25µM*, Imprint erasure 4%[10.9 µM] and IkB sig inh -6%.
CCCCCC[C@H]1C(=O)O[C@@H](C)[C@H](NC(=O)c2cccc(NC=O)c2O)C(=O)O[C@@H](C)[C@@H]1OC(=O)CC(C)C was read as IkB sig inh 6%[11.4 µM].
Screening O=c1cccc2n1C[C@@H]1C[C@H]2CN2CCCC[C@H]12 returned IkB sig inh 3%[11.4 µM].
CC(C)[C@@]1(NC(=O)[C@@H]2C=C3c4cccc5[nH]cc(c45)C[C@@H]3N(C)C2)O[C@]2(O)[C@H]3CCCN3C(=O)[C@H](Cc3ccccc3)N2C1=O was read as IkB sig inh 0%.
For COc1cc([C@@H](O)CN)ccc1O the results were p53ts 39C tox 10%, p53ts 32C kill 5% and IkB sig inh -3%.
For CC(C)[C@@]1(NC(=O)[C@@H]2C[C@H]3c4cccc5[nH]cc(c45)C[C@@H]3N(C)C2)O[C@@]2(O)[C@H]3CCCN3C(=O)[C@H](Cc3ccccc3)N2C1=O the results were p53ts 39C tox 32µM*!, p53ts 32C kill inconclusive, Imprint erasure -4% and IkB sig inh inconclusive.
Oc1ccc([C@H](O)[C@@H]2CCCCN2)cc1O was read as p53ts 39C tox 2%[9.22 µM], p53ts 32C kill -2%[9.22 µM] and IkB sig inh -1%[11.4 µM].
Cc1nc2c(=O)n(C)c(=O)nc-2n(C)n1 was read as p53ts 39C tox 2µM* and p53ts 32C kill 1.1µM*.
